Test results reported in ChEMBL document CHEMBL3433997, “St. Jude Leishmania screening dataset” (2016).

Key:
Type in all cases: functional
[1] = target: Solute carrier family 2, facilitated glucose transporter member 1 (Homo sapiens) (UniProt P11166); assay: ST_JUDE_LEISH: Cytotoxicity at 2uM final concentration against transgenic Leishmania Mexicana promastigotes LmGLUT1 that are glucose transport deficient and complemented with the human glucose transporter GLUT1. Activity is measured by DNA content using SYBR green in vitro
[2] = target: Hexose transporter 1 (Plasmodium falciparum) (UniProt O97467); assay: ST_JUDE_LEISH: Cytotoxicity at 2uM final concentration against transgenic Leishmania Mexicana promastigotes LmPfHT that are glucose transport deficient and complemented with the Plasmodium falciparum hexose transporter. Activity is measured by DNA content using SYBR green in vitro
[3] = target: Glucose transporter (Leishmania mexicana) (UniProt O61059); assay: ST_JUDE_LEISH: Cytotoxicity at 2uM final concentration against transgenic Leishmania Mexicana promastigotes LmGT2 that are glucose transport deficient and complemented with the L. Mexicana glucose transporter 2. Activity is measured by DNA content using SYBR green in vitro

Sequence of Solute carrier family 2, facilitated glucose transporter member 1 (Homo sapiens) (P11166 whole entry): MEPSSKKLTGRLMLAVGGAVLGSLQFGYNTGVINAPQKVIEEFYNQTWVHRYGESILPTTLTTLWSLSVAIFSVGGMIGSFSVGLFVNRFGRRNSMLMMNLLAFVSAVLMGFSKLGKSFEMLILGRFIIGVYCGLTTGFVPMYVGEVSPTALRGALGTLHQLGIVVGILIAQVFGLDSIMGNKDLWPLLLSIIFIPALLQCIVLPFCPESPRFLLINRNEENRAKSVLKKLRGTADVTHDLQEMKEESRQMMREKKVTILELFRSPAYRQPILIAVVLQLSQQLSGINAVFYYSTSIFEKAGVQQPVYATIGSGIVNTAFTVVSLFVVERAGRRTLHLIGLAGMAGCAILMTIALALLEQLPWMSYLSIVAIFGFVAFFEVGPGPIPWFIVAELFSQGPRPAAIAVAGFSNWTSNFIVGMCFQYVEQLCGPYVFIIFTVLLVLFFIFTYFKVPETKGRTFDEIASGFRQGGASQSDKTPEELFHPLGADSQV

Structure (SMILES) | inhibition [1] | inhibition [2] | inhibition [3]
Cc1cccc2nc(-c3ccc(-c4cccc(NC(=O)Nc5ccc(Cl)c(Cl)c5)c4)s3)[nH]c12 | 0.85% | -0.11% | 0.38%
CCCNCc1ccc(-c2ccc(CN(CCOC)C(=O)c3cscn3)cc2)nc1 | 1.92% | 1.83% | 2.19%
CC(C)(Cc1ccc(Cl)cc1)NCCCCCCNCCc1ccc(O)c(O)c1 | -0.5% | -2.96% | -1.18%
CCc1ccc(O)c(-c2cc(C(=O)Nc3ccc(OC)c(Cl)c3)[nH]n2)c1 | 0.23% | 0.3% | -7%
Cc1ccc(C2CCN(CCCCNC(=O)c3ccc(NC(=O)c4ccc(Cl)cc4)cc3)CC2)c(OCC2CC2)c1 | 7.51% | 6.25% | 5.52%
O=C(/C=C/c1ccc(Cl)c(Cl)c1)NCCCCCN1CCCN(C(=O)Nc2ccc(Cl)cc2)CC1 | 0.39% | -0.48% | 0.01%
Cc1cc2nc(N/C(N)=N/C(=O)NC3CCCCC3)nc(C)c2cc1C | 3.18% | 3.48% | 0.78%
Cc1cc(F)ccc1Nc1nc(N(C)c2ccccc2)c2cc(OCCN(C)C)ccc2n1 | 7.87% | 6.84% | 2.04%
Cc1c(CNCCN2CCCCC2)c(C(=O)O)c(C)n1Cc1ccc(Cl)cc1 | -0.09% | 0.33% | 0.22%
COc1ccc2nccc([C@@H](O)CN3CCC(NCc4cc5c(Cl)cc(Cl)cc5[nH]4)CC3)c2c1 | 6.83% | 5.77% | 1.13%
Cc1cc2c(cc1C(F)(F)F)N(C(=O)Nc1cc(OCCN(C)C)cc(C(F)(F)F)c1)CC2 | -0.72% | -1.6% | -0.42%
FC(F)(F)c1ccc(COc2cc(Cl)ccc2Cn2ccnc2)cc1 | 14% | 9.99% | 7.28%
